Drawing on PubChem BioAssay (NCI), this text covers growth for 8 compounds.

Holding throughout (test): NCI-60 one-dose screen, 48 h (100 = growth as untreated, 0 = no growth, -100 = all killed)
Settings in all cases: 10 µM unless noted

Experiment [1] relates to DU-145 prostate.
In experiment [2] the test system is K-562 leukemia.
Experiment [3] relates to MALME-3M melanoma.
In experiment [4] the test system is MDA-MB-231 breast.
The test system of experiment [5] is RXF 393 renal.
The test system of experiment [6] is SF-268 CNS.
Experiment [7] concerns SF-295 CNS.
In experiment [8] the test system is SF-539 CNS.
In experiment [9] the test system is UACC-257 melanoma.
In experiment [10] the test system is M14 melanoma.
Experiment [11] has as its system HCT-15 colon.
For experiment [12], the system named is HT29 colon.
Experiment [13] deals with SNB-75 CNS.
Experiment [14] concerns SNB-19 CNS.
The test system of experiment [15] is U251 CNS.
Experiment [16] relates to PC-3 prostate.
Experiment [17] relates to SK-MEL-5 melanoma.
Experiment [18] relates to UACC-62 melanoma.
Experiment [19] has as its system LOX IMVI melanoma.
In experiment [20] the test system is SK-MEL-28 melanoma.

The panel holds about 83,000 compounds, 20% with a hit somewhere; the sample as a whole holds those more often.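 Assay: single dose, 48 h. Readout: percent growth (0 = no net growth; negative = cell death). Active: <10.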 A number with no mark means an inactive call. Activity calls are given as the source filed them.

Turning to `Oc1c(Cl)cc(Cl)c2ccc(Cn3cc(-c4cc(C(F)(F)F)cc(C(F)(F)F)c4)nn3)nc12`, the growth in experiment [1] is 21.9%; in experiment [2], 6.87% (active); in [3], -13.2% (active); in experiment [4], 87%; in experiment [5] it was -12.8% (active); in experiment [6], 77.2%. Moreover, the growth in experiment [7] was 106%; in experiment [8], 43.3%; in experiment [9], 49.9%; in experiment [10] it was 47.8%; in experiment [11], 12.5%; in [12], 53.4%. Further, the growth in experiment [13] is 62.3%; in experiment [14] it was 94%; in experiment [15] it was 105%; in [16] it was 74.8%; in [17], 92.6%; in experiment [18], 64.8%. Further, the growth in [19] was -10.3% (active); in experiment [20], 46%.
In the case of `CCNc1nc(-c2ccc(Cl)c(OC)c2)c(-c2ccnc(NCCCNS(=O)(=O)c3ccc(Cl)cc3)n2)s1`, the growth in [1] was 74.3%; in [2] it was 32.3%; in [3] it was 7.63% (active); in [4], 50.9%; in experiment [5], 70.2%; in experiment [6] it was 60.4%. The growth in experiment [7] is 70.3%; in experiment [8], 86.6%; in experiment [9] it was 29.2%; in experiment [10], 23%; in experiment [11], 61.6%; in experiment [12], 19.1%. The growth was 77.6% in experiment [13]; 81.8% in experiment [14]; 51.9% in [15]; 29.4% in [16]; 48.2% in experiment [17]; 29.7% in [18]. For the same compound, the growth is 56.3% in [19] and 38.9% in [20].
On to `Cc1nc(-c2ccccc2)cc2c(O)c(C(=O)NN)[nH]c(=O)c12`, for which the growth was 115% in experiment [1]; 104% in [2]; 229% in [3]; 102% in experiment [4]; 101% in [5]; 96.2% in experiment [6]. For the same compound, the growth in experiment [7] is 111%; in [8] it was 100%; in experiment [9] it was 118%; in experiment [10], 101%; in [11] it was 107%; in experiment [12], 114%. Moreover, the growth was 104% in experiment [13]; 106% in experiment [14]; 106% in experiment [15]; 67.3% in experiment [16]; 100% in [17]; 98.6% in experiment [18]. Besides, the figures for the growth in experiment [19] and in experiment [20] were 107% and 111%, respectively.
Take `CCOc1ccc(NC(=O)CSc2oc(-c3ccccc3)nc2S(=O)(=O)c2ccc(F)cc2)cc1`: the growth in [1] was 89.8%; in [2], 65.9%; in experiment [3], 78.3%; in experiment [4] it was 64.2%; in [5], 77.6%; in experiment [6] it was 60.2%. Besides, the growth was 50% in [7]; 6.59% (active) in [8]; 70.1% in experiment [9]; 86.9% in experiment [10]; 77% in experiment [11]; 73.7% in [12]. Further, the growth was 103% in experiment [13]; 88% in experiment [14]; 53.4% in [15]; 55.7% in [16]; 79.7% in [17]; 62.8% in experiment [18]. Moreover, the figures for the growth in [19] and in experiment [20] were 74.1% and 72.6%, respectively.
Regarding `N#Cc1c(-c2cccs2)cc(-c2cccnc2)[nH]c1=O`, the growth was 109% in experiment [1]; 98.2% in experiment [2]; 104% in experiment [3]; 105% in experiment [4]; 101% in experiment [5]; 100% in [6]. For the same compound, the growth was 101% in experiment [7]; 95.5% in experiment [8]; 97.1% in experiment [9]; 106% in experiment [10]; 102% in [11]; 111% in experiment [12]. Moreover, the growth in experiment [13] is 102%; in experiment [14], 98.1%; in [15] it was 96.9%; in [16] it was 101%; in [17], 102%; in experiment [18], 95.5%. Further, the growth in experiment [19] is 97.5%; in experiment [20], 104%.
As to `Nc1ncnc2c1N=C(c1ccc3c(c1)OCO3)CC(c1ccc([N+](=O)[O-])cc1)N2` (stereo not given), the growth in [1] was 96.8%; in experiment [2], 96.5%; in experiment [3] it was 108%; in [4], 55.9%; in experiment [5], 50.4%; in experiment [6] it was 86.2%. Besides, the growth in experiment [7] is 296%; in experiment [8], 86.8%; in [9], 77.8%; in experiment [10], 92.2%; in experiment [11], 77%; in [12], 86.6%. Further, the growth in [13] was 59.5%; in experiment [14], 86.6%; in experiment [15], 86.8%; in [16], 47%; in experiment [17] it was 70.3%; in experiment [18] it was 64.8%. Besides, the growth in experiment [19] is 75.5%; in [20], 110%.
For the compound `O=C1/C(=C/c2ccc(Cl)c(Cl)c2)CN(C(=O)C(Cl)Cl)C/C1=C\c1ccc(Cl)c(Cl)c1`, the growth in [1] is -76.1% (active); in [2], 0.245% (active); in experiment [3], -57.6% (active); in [4], -34.2% (active); in experiment [5], -80% (active); in experiment [6], -64.7% (active). In addition, the growth in experiment [7] is -79.7% (active); in [8] it was -93.2% (active); in experiment [9] it was -11.4% (active); in experiment [10] it was -66.9% (active); in experiment [11] it was -62.1% (active); in experiment [12], -4.7% (active). The growth was -70.7% (active) in [13]; -93.7% (active) in experiment [14]; -92.4% (active) in [15]; -45.6% (active) in [16]; -79.4% (active) in experiment [17]; -46.9% (active) in [18]. Also, the growth was -91.7% (active) in experiment [19] and -64.4% (active) in experiment [20].
On to `CC/C(=C(/c1ccc(Cl)cc1)c1ccc(OCCN2CCCC2)cc1)c1ccc(OC)cc1`, for which the growth in [1] is 86.3%; in experiment [2], 5% (active); in experiment [3], 79.8%; in experiment [4], 80.2%; in [5], 67%; in [6] it was 87.1%. The growth was 66% in [7]; 82.6% in experiment [8]; 74.8% in experiment [9]; 50.3% in experiment [10]; 28.1% in experiment [11]; 13.7% in experiment [12]. Also, the growth was 103% in [13]; 80.1% in [14]; 45.3% in experiment [15]; 47.5% in experiment [16]; 66% in experiment [17]; 96.3% in experiment [18]. In addition, the growth in experiment [19] is 68.7%; in experiment [20] it was 85%.
